Laboratory results from PubChem BioAssay AID977607 (Broad Institute, 2014).
In all, about 1,500 compounds went through this assay and about 460 (31%) were called active. About 1% were inconclusive and are not listed.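 Rule for the calls: active = curve reaches 40% activation over neutral controls at an AC40 no higher than the top valid tested concentration; inconclusive = no clear call, values can overlap the other calls; inactive = signal moving opposite to the expected increase, and the rest.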 Only a sample is shown. Entries with a potency or affinity are not part of this list.

Assay: GLuc-reported insulin release enhancers, glucose-stimulated beta cells – cell-based, INS-1E, Gaussia luciferase, luminescence, cherry-pick, set 2, dose response (AID 977607);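 note: 0% = median of the plate neutral control wells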
Details: INS-1E GLuc insulin secretion reporter, 2-3 h, active compounds read high; at 35 µM, 100% = signal doubled over neutral wells unless noted

Max activation, inactive:
Cc1ccc(C(=O)c2sc3nc4c(cc3c2N)CCC4)cc1 -20.2% [at 3.8 µM, 100% = signal doubled over neutral wells]
O=C(N/N=C/c1ccncc1)c1cc(-c2ccc(Br)s2)[nH]n1 46.1%
Fc1cccc(-c2nnn3c2nc(Cl)c2ccccc23)c1 -32% [at 11 µM, 100% = signal doubled over neutral wells]
CCc1cc2c(COC(=O)c3cccc(NS(C)(=O)=O)c3)cc(=O)oc2cc1O -16.1%
O=C1CCc2cc(S(=O)(=O)N3CCN(c4ccc(F)cc4)CC3)cc3c2N1CC3 -14.5% [at 0.0016 µM, 100% = signal doubled over neutral wells]
CC(C)(C(=O)N1CCC1(C)C(=O)NS(=O)(=O)c1cccc(Cl)c1)c1ccccc1 (configuration not stated) -17.3% [at 0.135 µM, 100% = signal doubled over neutral wells]
CCOc1ccccc1CNS(=O)(=O)c1cnc[nH]1 -8.34% [at 0.005 µM, 100% = signal doubled over neutral wells]
CN1CCN(CC(O)COC(c2ccc(Cl)cc2)c2ccc(Cl)cc2)CC1 (configuration not stated) -16.1% [at 11 µM, 100% = signal doubled over neutral wells]
COc1ccccc1CSc1nc2c(c(=O)n(C)c(=O)n2C)n1C -16.4%
CC(=O)C(C)n1c(CN(C)Cc2ccccc2)nc2c1c(=O)n(C)c(=O)n2C (configuration not stated) 13.8% [at 11 µM, 100% = signal doubled over neutral wells]
CCOC(=O)c1nn(-c2ccccc2)c2nc(Nc3ccccc3)cc(=O)n12 -18.7% [at 0.0016 µM, 100% = signal doubled over neutral wells]
O=S(=O)(c1ccc(=S)[nH]c1)N1CCCCCC1 19.7%
Cc1ccc(C(=O)c2sc(Nc3ccccc3)c(C#N)c2N)cc1 -18.3% [at 0.005 µM, 100% = signal doubled over neutral wells]
Cc1ccc(C)c(OCC(=O)Nc2cc(NC(=O)COc3cc(C)ccc3C)cc(C(=O)O)c2)c1 -27.7%
Cc1ccc(C)c(OCC(=O)NCC(C)(C)N2CCOCC2)c1 -15.8% [at 0.015 µM, 100% = signal doubled over neutral wells]
CC(C)Cn1c(Cc2ccccc2)n[nH]c1=S -12.9% [at 3.8 µM, 100% = signal doubled over neutral wells]
Cc1ccc2nc(N/N=C/c3ccccc3C#N)nc(-c3ccccc3)c2c1 -36.1%
COCc1[nH]nc2c1C(c1ccc(C)cc1)NC2=O (configuration not stated) 25.3%
CCOc1ccc(C(=O)OCC(=O)Nc2cc(C)on2)cc1OCC 24%
COc1ccc(S(=O)(=O)N2CCOCC2)cc1NC(=O)COc1ccccc1 -23.5%
CCOc1ccc(-c2noc(CCC(=O)NC)n2)cc1OCC -18.4% [at 0.005 µM, 100% = signal doubled over neutral wells]
COc1ccc(C(C)=O)cc1Cn1cnc2c(cnn2C)c1=O -12.8% [at 0.015 µM, 100% = signal doubled over neutral wells]
O=C(Cn1cnc2sc(-c3ccccc3)cc2c1=O)NCCc1ccccc1 -13.9% [at 11 µM, 100% = signal doubled over neutral wells]
Cc1sc2ncn(CC(=O)NCc3ccccc3)c(=O)c2c1C -22.8% [at 0.015 µM, 100% = signal doubled over neutral wells]
CCC(=O)Nc1cc2nn(-c3ccc(OC)cc3)nc2cc1C -15.9% [at 3.8 µM, 100% = signal doubled over neutral wells]
Cc1cc(-c2ccc(S(=O)(=O)N3CCN(C)CC3)s2)on1 -22.5%
OC(c1ccc(Cl)cc1)C(CN1CCOCC1)c1ccccc1 (configuration not stated) -24.5%
COC(=O)c1ccc(CNC(=O)CCc2c[nH]c3ccccc23)cc1 -13.7% [at 0.015 µM, 100% = signal doubled over neutral wells]
C/C(=N/Oc1nc(C)cc(C)n1)c1ccc(F)cc1 -10.7% [at 3.8 µM, 100% = signal doubled over neutral wells]
COc1ccc(-n2c(O)cnc2Nc2nc(C)cc(C)n2)cc1OC -16.8% [at 0.135 µM, 100% = signal doubled over neutral wells]
CNc1cc(-c2ccc(OC)c(OC)c2)ncn1 -15.3% [at 0.046 µM, 100% = signal doubled over neutral wells]
CNc1ccc(-c2ccccc2OC)cn1 -9.32% [at 1.2 µM, 100% = signal doubled over neutral wells]
O=C(NC1CCCC1)c1ccc(Cl)c(S(=O)(=O)N2CCOCC2)c1 23.2% [at 0.42 µM, 100% = signal doubled over neutral wells]
Cc1ccccc1CSCc1ccc(C(=O)NCCCN2CCOCC2)o1 -12.1% [at 0.046 µM, 100% = signal doubled over neutral wells]
CCOc1ccc2oc(=O)cc(CN3CCOCC3)c2c1 12.7%
CC(C)CC(=O)Nc1c2c(nn1-c1ccc(F)cc1)CS(=O)(=O)C2 -20.4% [at 1.2 µM, 100% = signal doubled over neutral wells]
Cc1ccccc1-n1nc2c(c1NC(=O)c1cc3ccccc3oc1=O)CS(=O)(=O)C2 24.5% [at 3.8 µM, 100% = signal doubled over neutral wells]
c1ccc(CNc2nc(Oc3ccncc3)c3sccc3n2)cc1 13.8% [at 11 µM, 100% = signal doubled over neutral wells]
Cc1cc(Cl)ccc1-c1nc(NCc2ccccc2)nc2ccsc12 -22.5% [at 11 µM, 100% = signal doubled over neutral wells]
C[C@@H]1CN([C@H](C)CO)C(=O)CCCn2cc(nn2)CO[C@H]1CN(C)S(=O)(=O)c1cccs1 -22.5% [at 11 µM, 100% = signal doubled over neutral wells]
C[C@@H]1CC2=C(C(=O)OC(C)(C)O2)[C@H](c2ccc(F)cc2)O1 -20.8% [at 0.015 µM, 100% = signal doubled over neutral wells]
NC(=O)c1ccsc1NC(=O)COC(=O)CNC(=O)c1ccc(Cl)cc1 -11.2% [at 0.005 µM, 100% = signal doubled over neutral wells]
CC1(C(=O)NCc2ccccc2)CN(S(C)(=O)=O)CC(=O)N1C1CC1 (configuration not stated) -10.6% [at 11 µM, 100% = signal doubled over neutral wells]
CCN(CCC(=O)O)c1ccccc1 -16.1% [at 0.135 µM, 100% = signal doubled over neutral wells]
O=C(Cn1cc(C(F)(F)F)ccc1=O)NCC1CCCO1 (configuration not stated) -21% [at 0.015 µM, 100% = signal doubled over neutral wells]
CC1=NS(=O)(=O)NC(C)(C)C1 51.2% [at 0.42 µM, 100% = signal doubled over neutral wells]
COc1ccc(CCNC(=O)COC(=O)c2cncc(Br)c2)cc1OC -19.1%
CCc1ccc(OCC(=O)NC(=S)Nc2ccc(C)cc2C)c(Br)c1 -19.5% [at 0.046 µM, 100% = signal doubled over neutral wells]
COCCN(CCOC)Cc1cc(=O)oc2cc(OC)c(Cl)cc12 13.5% [at 11 µM, 100% = signal doubled over neutral wells]
O=C(COC(=O)C1CCC1)NC(=O)c1ccccc1 -14.8% [at 11 µM, 100% = signal doubled over neutral wells]
CN(C)C(=O)COC(=O)c1cccnc1Nc1ccccc1F -17.2% [at 3.8 µM, 100% = signal doubled over neutral wells]
Cc1ccc(OCC(=O)NC(C)c2ccccc2)cc1 (configuration not stated) 22.7% [at 0.005 µM, 100% = signal doubled over neutral wells]
CN(C)N1C(N)=C(C#N)C(c2ccc(F)cc2)C2=C1CCCC2=O (configuration not stated) 30.5% [at 11 µM, 100% = signal doubled over neutral wells]
CCOC(=O)Nc1ccc2c(c1)Sc1ccccc1N2C(=O)CCN1CCOCC1 -19.4% [at 0.0016 µM, 100% = signal doubled over neutral wells]
CN1CCC(N(C)S(=O)(=O)c2ccc(NC(=O)COc3cccc(Cl)c3)cc2)CC1 -15.6%
CC(C)OCC(O)CN1CCC(Cc2ccccc2)CC1 (configuration not stated) -7.86% [at 0.005 µM, 100% = signal doubled over neutral wells]
O=C(N1CCOCC1)N1CCN(c2ccccn2)CC1 26.8% [at 1.2 µM, 100% = signal doubled over neutral wells]
